Here are results for two molecules from the supplement of paper PMC8728848.

This is one part of a sample in which the strongest signals are shown more often than they occur.

Experiment in all cases: glycan array binding signal (z-score within array); higher = stronger binding
What all share (settings): glycan notation: IUPAC condensed, linker removed

Assay [1] deals with Fuc(a1-2)Gal(b1-3)GlcNAc(b1-2)Man(a1-3)[Fuc(a1-2)Gal(b1-3)GlcNAc(b1-2)Man(a1-6)]Man(b1-4)GlcNAc(b1-4)GlcNAc. The procedure, abridged:
(§1)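 From the Consortium for Functional Glycomics database, 3228 arrays were curated, keeping only those whose protein sequence was available. Binding is given as a within-array Z-score averaged across arrays sharing a protein sequence and across linkers. Negative Z-scores can be read as non-binding.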

The target of assay [2] is Fuc(a1-2)Gal(b1-4)Glc6S. An outline of the steps: as §1
Assay [3] has as its target Fuc(a1-2)Gal(b1-4)GlcNAc. An outline of the steps: as §1
The target of assay [4] is Fuc(a1-2)Gal(b1-4)GlcNAc6S. The procedure, abridged:
as §1

Assay [5] concerns the target Fuc(a1-2)Gal(b1-4)[Fuc(a1-3)]GlcNAc. The procedure, abridged: as §1
Assay [6] addresses Fuc(a1-2)Gal(b1-4)[Fuc(a1-3)]GlcNAc(b1-3)Gal(b1-4)[Fuc(a1-3)]GlcNAc. An outline of the steps:
as §1

Assay [7] concerns the target Fuc(a1-2)Gal(b1-4)[Fuc(a1-3)]GlcNAc(b1-3)Gal(b1-4)[Fuc(a1-3)]GlcNAc(b1-3)Gal(b1-4)[Fuc(a1-3)]GlcNAc. An outline of the steps:
as §1

For assay [8], the target named is Fuc(a1-2)Gal6S(b1-4)Glc. An outline of the steps:
as §1

In assay [9] the target is Fuc(a1-2)[Gal(a1-3)]Gal(b1-4)Glc. An outline of the steps: as §1
Assay [10] concerns the target Fuc(a1-2)[GalNAc(a1-3)]Gal. An outline of the steps:
as §1

For assay [11], the target named is Fuc(a1-2)[GalNAc(a1-3)]Gal(b1-3)GlcNAc(b1-2)Man(a1-3)[Fuc(a1-2)[GalNAc(a1-3)]Gal(b1-3)GlcNAc(b1-2)Man(a1-6)]Man(b1-4)GlcNAc(b1-4)GlcNAc. An outline of the steps: as §1
The target in assay [12] is Fuc(a1-3)GlcNAc. An outline of the steps:
as §1

Assay [13] has as its target Fuc(a1-3)[Gal3S(b1-4)]GlcNAc. An outline of the steps: as §1
The target of assay [14] is Fuc(a1-4)GlcNAc. The procedure, abridged:
as §1

The target in assay [15] is Gal(a1-3)Gal(b1-3)GlcNAc. An outline of the steps:
as §1

Assay [16] addresses Gal(a1-3)Gal(b1-4)[Fuc(a1-3)]GlcNAc(b1-2)Man(a1-3)[Gal(a1-3)Gal(b1-4)[Fuc(a1-3)]GlcNAc(b1-2)Man(a1-6)]Man(b1-4)GlcNAc(b1-4)GlcNAc. The procedure, abridged:
as §1

Assay [17] addresses Gal(a1-3)[Gal(a1-4)]Gal(b1-4)GlcNAc. The procedure, abridged: as §1
For assay [18], the target named is Gal(a1-4)GlcNAc. An outline of the steps: as §1
The target of assay [19] is Gal(b1-3)GalNAc. The procedure, abridged:
as §1

The target of assay [20] is Gal(b1-4)Glc. The procedure, abridged: as §1
Assay [21] concerns the target Gal(b1-4)GlcNAc(b1-2)[Gal(b1-4)GlcNAc(b1-6)]Man(a1-6)[Gal(b1-4)GlcNAc(b1-2)Man(a1-3)]Man(b1-4)GlcNAc(b1-4)GlcNAc. The procedure, abridged: as §1
Assay [22] concerns the target Gal(b1-4)GlcNAc(b1-3)Gal(b1-4)Glc. An outline of the steps: as §1
Assay [23] deals with Gal(b1-4)GlcNAc(b1-3)GalNAc. The procedure, abridged: as §1
Assay [24] concerns the target Gal(b1-4)GlcNAc(b1-3)[Gal(b1-4)GlcNAc(b1-6)]GalNAc. An outline of the steps:
as §1

Assay [25] concerns the target Gal3S(b1-3)GalNAc. The procedure, abridged:
as §1

Assay [26] has as its target Gal3S(b1-4)[Fuc(a1-3)]Glc. An outline of the steps: as §1
In assay [27] the target is Gal3S6S(b1-4)GlcNAc6S. An outline of the steps: as §1
Assay [28] concerns the target Gal6S(b1-3)GlcNAc6S. The procedure, abridged: as §1
Assay [29] deals with GalNAc(a1-3)Gal. The procedure, abridged:
as §1

Assay [30] has as its target GalNAc(a1-3)GalNAc(a1-3)Gal(a1-4)Gal(b1-4)GlcNAc. The procedure, abridged: as §1
Assay [31] concerns the target GlcNAc(b1-3)Gal(b1-4)GlcNAc(b1-3)Gal(b1-4)GlcNAc(b1-3)Gal(b1-4)GlcNAc(b1-2)Man(a1-3)[GlcNAc(b1-3)Gal(b1-4)GlcNAc(b1-3)Gal(b1-4)GlcNAc(b1-3)Gal(b1-4)GlcNAc(b1-2)Man(a1-6)]Man(b1-4)GlcNAc(b1-4)[Fuc(a1-6)]GlcNAc. An outline of the steps: as §1
Assay [32] has as its target GlcNAc(b1-3)Man. An outline of the steps: as §1
The target in assay [33] is GlcNAc(b1-4)GlcNAc. The procedure, abridged:
as §1

Assay [34] addresses Kdn(a2-3)Gal(b1-4)GlcNAc. The procedure, abridged:
as §1

Assay [35] deals with Man(a1-2)Man(a1-6)[Man(a1-3)]Man(a1-6)[Man(a1-2)Man(a1-2)Man(a1-3)]Man(b1-4)GlcNAc(b1-4)GlcNAc. The procedure, abridged: as §1
Assay [36] has as its target Neu5Ac(a2-3)Gal. The procedure, abridged:
as §1

For assay [37], the target named is Neu5Ac(a2-3)Gal(b1-3)GalNAc(b1-4)[Neu5Ac(a2-3)]Gal(b1-4)Glc. The procedure, abridged: as §1
For assay [38], the target named is Neu5Ac(a2-3)Gal(b1-4)GlcNAc(b1-2)Man. An outline of the steps: as §1
Assay [39] addresses Neu5Ac(a2-3)Gal(b1-4)GlcNAc(b1-2)Man(a1-3)[Neu5Ac(a2-3)Gal(b1-4)GlcNAc(b1-2)Man(a1-6)]Man(b1-4)GlcNAc(b1-4)[Fuc(a1-6)]GlcNAc. An outline of the steps: as §1
Assay [40] has as its target Neu5Ac(a2-3)Gal(b1-4)GlcNAc(b1-3)Gal(b1-4)GlcNAc(b1-3)Gal(b1-4)GlcNAc(b1-2)Man(a1-3)[Neu5Ac(a2-3)Gal(b1-4)GlcNAc(b1-3)Gal(b1-4)GlcNAc(b1-3)Gal(b1-4)GlcNAc(b1-2)Man(a1-6)]GalNAc. The procedure, abridged:
as §1

Assay [41] concerns the target Neu5Ac(a2-3)GalNAc(b1-4)GlcNAc. An outline of the steps: as §1
For assay [42], the target named is Neu5Ac(a2-6)Gal(b1-4)GlcNAc(b1-2)Man(a1-3)Man(b1-4)GlcNAc(b1-4)GlcNAc. An outline of the steps: as §1
Assay [43] concerns the target Neu5Ac(a2-6)Gal(b1-4)GlcNAc(b1-2)Man(a1-3)[Man(a1-6)]Man(b1-4)GlcNAc(b1-4)GlcNAc. The procedure, abridged: as §1
Assay [44] deals with Neu5Ac(a2-8)Neu5Ac(a2-3)[Gal(b1-3)GalNAc(b1-4)]Gal(b1-4)Glc. An outline of the steps:
as §1

Assay [45] addresses Neu5Gc(a2-8)Neu5Gc(a2-6)Gal(b1-4)GlcNAc. An outline of the steps:
as §1

B1: AFL (Aspergillus fumigatus), Q4WW81 (protein)
chain: STPGAQQVLFRTGIAAVNLTNHLRVYFQDVYGSIRESLYEGSWANGTEKNVIGNAKLGSPVAATSKELKHIRVYTLTEGNTLQEFAYDSGTGWYNGGLGGAKFQVAPYSRIAAVFLAGTDALQLRIYAQKPDNTIQEYMWNGDGWKEGTNLGGALPGTGIGATSFRYTDYNGPSIRIWFQTDDLKLVQRAYDPHKGWYPDLVTIFDRAPPRTAIAATSFGAGNSSIYMRIYFVNSDNTIWQVCWDHGKGYHDKGTITPVIQGSEVAIISWGSFANNGPDLRLYFQNGTYISAVSEWVWNRAHGSQLGRSALPPA
For B1, the “glycan array binding signal (z-score)” value in assay [1] was -0.22; in [2], 3.64; in assay [3], 2.94; in assay [4] it was 3.17; in assay [5], 4.58; in [6], 3.88. The “glycan array binding signal (z-score)” value was 4.31 in assay [7]; 3.41 in assay [8]; -0.359 in [9]; 1.73 in assay [10]; -0.374 in assay [11]; 3.8 in [12]. The “glycan array binding signal (z-score)” value was 0.994 in assay [13]; 3.56 in assay [14]; -0.384 in assay [15]; -0.087 in assay [16]; -0.382 in assay [17]; -0.385 in [18]. Also, the “glycan array binding signal (z-score)” value in assay [19] is -0.383; in assay [20], -0.383; in assay [21], -0.356; in assay [22], -0.386; in assay [23] it was -0.386; in [24], -0.382. Also, the “glycan array binding signal (z-score)” value in assay [25] is -0.387; in assay [26], 0.328; in assay [27], -0.381; in [28], -0.385; in [29] it was -0.386; in [30], -0.4.

B2: Als3-41 (Candida albicans) (protein)
chain: KTITGVFNSFNSLTWSNAATYNYKGPGTPTWNAVLGWSLDGTSASPGDTFTLNMPCVFKFTTSQTSVDLTAHGVKYATCQFQAGEEFMTFSTLTCTVSNTLTPSIKALGTVTLPLAFNVGGTGSSVDLEDSKCFTAGTNTVTFNDGGKKISINVDFERSNVDPKGYLTDSRVIPSLNKVSTLFVAPQCANGYTSGTMGFANTYGDVQIDCSNIHVGITKGLNDWNYPVSSESFSYTKTCSSNGIFITYKNVPAGYRPFVDAYISATDVNSYTLSYANEYTCAGGYWQRAPFTLRWTGYRNSDAGSNGIVIVATTRTVTDSTTAVTTLPFDPNRDKTKTIEILKPIPTTTITTSYVGVTTSYLTKTAPIGETATVIVD
In the case of B2, the “glycan array binding signal (z-score)” value in [31] was 1.72; in assay [32], 0.501; in assay [33] it was 1.79; in [34] it was -0.355; in assay [35], -0.239; in [36], -0.322. Also, the “glycan array binding signal (z-score)” value in assay [37] was -0.31; in assay [38] it was 0.213; in assay [39] it was -0.35; in assay [40] it was 6.54; in assay [41], -0.224; in assay [42] it was -0.296. Also, the figures for the “glycan array binding signal (z-score)” value in assay [43], in [44] and in [45] were -0.268, -0.006 and -0.217, respectively.
